Where “and” joins values, the source holds several entries; their conditions need not be identical. Equal values may be shown once. The campaign covered roughly 340,000 compounds. About 390 (0.11%) were called active.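 How the source made its calls: active means inhibition above the mean inhibition of all tested compounds plus 3 SD (cut at about 17% in these data); inactive means the rest.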 The full list was thinned out, with actives kept by preference.
Molecular target: Troponin I, cardiac muscle (Homo sapiens) + Troponin T, cardiac muscle (Homo sapiens) + Troponin C, slow skeletal and cardiac muscles (Homo sapiens) (UniProt P19429+P45379+P63316)
Assay: calcium desensitizers of cardiac thin filaments – biochemical, IANBD-TnC fluorescence, EC70 calcium, primary screen (AID 493244);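 further: assay run at fixed EC70 calcium of 1.6 mM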
Conditions: IANBD-labeled cardiac RTF, Ca2+ fluorescence; at 7.15 µM; stronger effect = higher value

| Structure (SMILES) | inhibition |
| --- | --- |
| C=CCn1c(N)cc(=O)nc1SCC(=O)Nc1cccc2ccccc12 | -2.98% (inactive) |
| O=C(Nc1cccnc1)c1cc2cc(Br)ccc2oc1=O | 3.93% (inactive) |
| O=C(O[C@@H]1[C@H](Cc2ccccc2)NS(=O)(=O)[C@H]2C[C@@H]3C=C[C@]12O3)c1ccccc1Br | -4.49% (inactive) |
| C/C(=N/NC(=O)c1ccncc1)c1ccc2c(c1)OCO2 | -5.5% (inactive) |
| Cc1ccc(CNC(=O)Cc2cn(C)c3ccccc23)cc1 | -0.42% (inactive) |
| CCCCSc1nnc2c(n1)OC=Nc1ccccc1-2 | -2.01% (inactive) |
| Cc1cc(NC(=O)CCC(=O)N(CC(=O)NCC2CCCO2)c2ccccc2)no1 (stereo not given) | 18.5% (active) |
| O=S(=O)(Nc1ccc2nc(N3CCOCC3)sc2c1)c1ccccc1 | -15.4% (inactive) |
| Cc1ccc(S(=O)(=O)Cn2nnnc2CN2CCN(Cc3ccc4c(c3)OCO4)CC2)cc1 | -16.1% (inactive) |
| COC(C(=O)Nc1ccc(S(=O)(=O)Nc2ccc(C)c(C)c2)cc1)c1ccccc1 (stereo not given) | -0.7% (inactive) |
| COc1ccc(NC(=O)CC2COc3ccccc3O2)c(OC)c1 (stereo not given) | 17.3% (active) |
| COc1cc(OC)cc(-c2c(-c3ccc(F)cc3)c3cc(-c4ccc5cc[nH]c5c4)ccc3n2C)c1 | 0.02% (inactive) |
| COc1ccc(NC(=O)C2COc3ccccc3O2)cc1 (stereo not given) | 1.47% (inactive) |
| C/C(=N\NC(=O)COc1ccc(C)cc1[N+](=O)[O-])c1ccc2c(c1)OCCO2 | -7.39% (inactive) |
| CCOC(=O)C(C)Oc1cccc2c(=O)n(CC(=O)NCCc3ccc(OC)c(OC)c3)ccc12 (stereo not given) | -4.75% (inactive) |
| COc1ccc(CNC(=O)CN2C(=O)c3ccccc3S2(=O)=O)cc1 | -0.78% (inactive) |
| CC(C)(C)c1ccc(C(CC(=O)O)NS(=O)(=O)Cc2ccccc2)cc1 (stereo not given) | -9.83% (inactive) |
| C=CCNC(=O)COC(=O)c1ccccc1C(=O)N(C)C1CCCCC1 | 18.3% (active) |
| CCCn1c(=O)c(-c2ccccc2)c(O)c2ccccc21 | -0.9% (inactive) |
| COc1ccc(Cl)cc1NC(=O)[C@@H]1CCCN1C(=O)c1cccs1 | 5.41% (inactive) |
| CCCCn1c(N)c(N(CC(C)C)C(=O)c2cccc(S(=O)(=O)N3CC(C)OC(C)C3)c2)c(=O)[nH]c1=O (stereo not given) | -3.78% (inactive) |
| CCCCCn1c(=O)c(C(=O)OCC)c(Cl)c2ccccc21 | 2.78% (inactive) |
| Cc1ccc(NC2=C(Cl)C(=O)OC2OC(=O)c2ccccc2C)cc1 (stereo not given) | 5.74% (inactive) |

| Structure (SMILES) | inhibition |
| --- | --- |
| O=C1c2ccccc2C(Nc2ccc3c(c2)OCCO3)N1Cc1ccco1 (stereo not given) | 0.13% (inactive) |
| COc1ccc2c(c1)cc1n2CCN=C1NN | -7.01% (inactive) |
| NC(=O)C1(N2CCCCC2)CCN(C(=O)c2ccc(C#Cc3ccccc3)o2)CC1 | -7.6% (inactive) |
| O=C(COC(=O)c1ccccc1SCC(=O)NC1CCCCC1)NC1CCCCC1 | 1.46% (inactive) |
| CCC(NC(=O)c1cc(COc2ccc(F)c(F)c2)on1)c1ccncc1 (stereo not given) | -0.88% (inactive) |
| Cc1cc(C)cc(OCC(=O)NNC(=O)CCN2C(=O)c3ccccc3C2=O)c1 | -1.71% (inactive) |
| Cc1ccc(CN2CCNC(=O)C2CC(=O)NCc2csc(C(C)C)n2)cc1 (stereo not given) | -0.36% (inactive) |
| CCCC/S(C)=N/S(=O)(=O)c1ccc(C)cc1 (stereo not given) | -2.27% (inactive) |
| CC1CN(S(=O)(=O)c2cccc(C(F)(F)F)c2)CN1C(=O)N1CCOCC1 (stereo not given) | 9.08% (inactive) |
| Cc1ccc(C(=O)NCCc2nnc(SCC(=O)Nc3cccc(C(=O)O)c3)n2C)cc1 | -8.53% (inactive) |
| CC(=O)C1C(c2ccc(Cl)cc2)c2c(n[nH]c2C)CC1(C)O (stereo not given) | -5.53% (inactive) |
| Cc1nc(-c2ccccc2)sc1-c1nnc(C2CC2)o1 | -8.96% (inactive) |
| COC(=O)Cc1c(O)ccn(Cc2cccc(C(F)(F)F)c2)c1=O | 1.28% (inactive) |
| Cc1ccc(NC(=O)NC2CCCCC2)cc1S(=O)(=O)N1CCOCC1 | 21.9% (active) |
| COC(=O)CCc1sc(Nc2ccc(Br)cc2)nc1-c1ccc(OC)cc1 | 20.8% (active) |
| Cc1ccccc1N(C(=O)Cc1cccs1)C(C(=O)NC1CCCCC1)c1cn(C)nc1C (stereo not given) | -6.48% (inactive) |
| COc1cccc(N(CC(=O)NC2CCCCCC2)S(=O)(=O)c2ccccc2)c1 | -9.96% (inactive) |
| COc1ccc(CSc2nnnn2-c2ccc(O)cc2)cc1F | -11.7% (inactive) |
| COc1ccc(NC(=O)NCc2ccc3c(c2)OCO3)c(OC)c1 | -6.62% (inactive) |
| O=C(NCc1ccccc1Cl)C1CCC(CNc2c(N3CCCCC3)c(=O)c2=O)CC1 (stereo not given) | -11.6% (inactive) |
| CCc1[nH]nc(C(=O)N2CCCC(CO)(Cc3ccc(F)cc3F)C2)c1C (stereo not given) | -5.33% (inactive) |
| CCN(CC)C(=O)[C@H]1CC(CC(=O)NCc2ccco2)C(=O)N2CCc3c([nH]c4ccccc34)[C@]12C (stereo not given in full) | -0.12% (inactive) |
| COc1ccc2oc(N)nc2c1 | 1.17% (inactive) |

| Structure (SMILES) | inhibition |
| --- | --- |
| CCC(C)CN1CCC(CO)(Cc2ccccc2Cl)CC1 (stereo not given) | 2.96% (inactive) |
| CCCCN(C(=O)CSCc1ccc(C)cc1)c1c(N)n(Cc2ccccc2)c(=O)[nH]c1=O | -2.92% (inactive) |
| CCCOc1ccc(N2C(=O)CC(N(CCc3ccc(S(N)(=O)=O)cc3)C(C)=O)C2=O)cc1 (stereo not given) | 11.4% (inactive) |
| Cc1c(S(=O)(=O)N2CC(C)CC(C)C2)c(=O)n(C)c(=O)n1C (stereo not given) | -1.29% (inactive) |
| CC(=O)Nc1nc(N(C)C)nc(N(C)C)n1 | 2.09% (inactive) |
| CCCCC(NC(=O)c1cccc(Br)c1)C(=O)O (stereo not given) | -10.9% (inactive) |
| COc1ccc(C(F)(F)F)cc1N/C=C\c1nnnn1-c1ccc(C)cc1 | -1.14% (inactive) |
| CNC(=O)COc1ccc(S(=O)(=O)Nc2ccccc2)cc1 | -0.29% (inactive) |
| COc1cc(C(=O)Nn2c(O)c(C3=c4ccccc4=NC3=O)sc2=S)ccc1O | -0.38% (inactive) |
| CSc1ncnc2c1ncn2CC(=O)C1CCC2C3CCC4=CC(=O)CCC4(C)C3CCC12C (stereo not given) | -3.91% (inactive) |
| Cc1cc2oc(=O)cc(-c3ccccc3)c2c(C)c1-c1ccc(OC(F)(F)F)cc1 | -2.33% (inactive) |
| CC(=O)c1nn(-c2cccc(C(F)(F)F)c2)c(=O)[nH]c1=O | -1.11% (inactive) |
| Cc1c(CCOC(=O)CC23CC4CC(CC(C)(C4)C2)C3)sc[n+]1Cc1ccc([N+](=O)[O-])cc1 | -12.4% (inactive) and -2.7% (inactive) |
| C/C(=N\NC(=O)C(N)=O)c1ccc2c(c1)OCCO2 | 17.1% (active) |
| Cc1ccc(S(=O)(=O)N(CC(=O)N2CCc3ccccc3C2)c2cccc(Cl)c2)cc1 | -9% (inactive) |
| O=C(c1cccc(F)c1)N1CCN(c2ccc([N+](=O)[O-])c3cccnc23)CC1 | 12.4% (inactive) |
| COc1ccc(C(C#N)(CC(=O)O)c2cnccn2)cc1OC (stereo not given) | 2.97% (inactive) |
| Cc1ccc(-c2c[n+](=O)c3c(n2[O-])CCC3)cc1 | -7.98% (inactive) |
| O=C1C=C(c2ccc(Cl)cc2)C(=O)N1Nc1ccccc1 | -3.83% (inactive) |
| Cc1cc(S(=O)(=O)NC2CCCC2)ccc1-n1cnnn1 | -17.6% (inactive) |
| Cc1ccc(NC(=O)CN(C)C(=O)c2ccc(Br)o2)cc1 | -14.7% (inactive) |
| COc1ccc(-n2c(C)cc(C(=O)CN3C(=O)NC4(CCc5ccccc54)C3=O)c2C)cc1 (stereo not given) | -0.58% (inactive) |
| Cc1ccc(CSc2ccc(S(=O)(=O)N3CCCCC3)cn2)cc1 | -3.54% (inactive) |

| Structure (SMILES) | inhibition |
| --- | --- |
| Cc1c(Cl)c([N+](=O)[O-])nn1CC(=O)NCC1CCCO1 (stereo not given) | -4.95% (inactive) |
| CCn1c(O)c(N=NC2=NC(=O)CS2)c2cc(C)ccc21 | 3.93% (inactive) |
| O=C(NCCC1CCCCN1S(=O)(=O)c1ccc(Cl)cc1)C(=O)NCc1ccco1 (stereo not given) | -6.03% (inactive) |
| Cc1cc(C)c2nc(SCC(=O)N(C)C3CCS(=O)(=O)C3)cc(C)c2c1 (stereo not given) | -11.7% (inactive) |
| Cc1ccc(S(=O)(=O)N2CC(O)C[C@H]2C(=O)OCC(=O)Nc2ccc(N3CCOCC3)cc2)cc1C (stereo not given in full) | -9.94% (inactive) |
| Cc1cc(NC(=O)CCC(=O)N(CC(=O)NC2CCCC2)c2ccc(F)cc2)no1 | -0.21% (inactive) |
| CCN1C(=O)/C(=C2\SC(N3CCCCC3)=NC2=O)c2ccccc21 | -0.1% (inactive) |
| CCCCOc1ccc(N(CC(=O)NCC2CCCO2)C(=O)CCC(=O)Nc2cc(C)ccn2)cc1 (stereo not given) | -5.97% (inactive) |
| Cn1cnc([N+](=O)[O-])c1Sc1ccccc1 | 7.04% (inactive) |
| O=C(O)c1ccccc1N=N/C(=N/Nc1cc(S(=O)(=O)O)ccc1O)c1ccccc1 | 5.68% (inactive) |
| CC(C)(CNC(=O)c1ccc(Cl)c(S(=O)(=O)N2CCc3ccccc3C2)c1)N1CCOCC1 | -11.2% (inactive) |
| CC(C)C[C@H]1CN=C(Nc2ccccc2)N1CC1CCCCC1 | -2.92% (inactive) |
| CC(C)c1cc(C(=O)N/N=C/c2ccoc2)c(O)c(C(C)C)c1 | -3.15% (inactive) |
| Cc1cc(C)nc(Nc2n[nH]c(-c3ccccc3N)n2)n1 | 2.72% (inactive) |
| COc1ccccc1S(=O)(=O)NCc1ccc(C(=O)N(C)Cc2ccc(F)cc2)cc1 | 4.86% (inactive) |
| COc1cc(OC)c2c(c1)OC(=O)CC2c1cc(OC)c(OC)c(OC)c1 (stereo not given) | -1.64% (inactive) |
| Cc1nc2cc(S(=O)(=O)C(F)(F)F)ccc2s1 | 0.85% (inactive) |
| CC(C)CC(=O)c1c[nH]c(C(=O)NCc2ccccc2)c1 | -10.5% (inactive) |
| COC(=O)C1(C)NC(c2ccccc2OC)C2C(=O)N(c3ccccc3)C(=O)C21 (stereo not given) | -1.37% (inactive) |
| O=C(N[C@@H]1C/C=C\C[C@@H](CC(=O)N(CCO)Cc2ccccc2)C(=O)N[C@H](Cc2ccccc2)COC1=O)OCC1c2ccccc2-c2ccccc21 | -7.62% (inactive) |
| CCCCCCCCNS(=O)(=O)CCNC1CCCCC1 | -2.61% (inactive) |

From PubChem BioAssay AID493244 (The Scripps Research Institute Molecular Screening Center, 2011)
